# From PubChem BioAssay
# Only some compounds are listed: those with a hit (about 3.4% of all), similar ones and a draw of the others.
# FBW7 act: human FBW7 E3 ligase activation, primary screen; Q969H0; AlphaScreen FBW7–phospho-cyclin E peptide binding, activator screen; normalized activity (activation), % at 26.1 µM; 0.13% of 650,000 active; AID 1259310; in the data active = normalized activity above about 1.9%;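 note: purified mutant Fbw7 with reduced substrate affinity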
# MITF inh: inhibitors of human MITF | 0.91% of 650,000 active | inhibition, % at 2.6 µM | O75030 | AlphaScreen MITF homodimerization, bead proximity signal | AID 1259374; in the data active = inhibition above about 50%
# GPR151 ag: activates the human receptor GPR151 | Q8TDV0 | activation, % at 11.2 µM | 1% of 650,000 active | PathHunter beta-arrestin GPR151 cells, luminescence | AID 1508602; in the data active = activation above about 4.9%
# Target sequence (Q8TDV0 whole entry, looked up): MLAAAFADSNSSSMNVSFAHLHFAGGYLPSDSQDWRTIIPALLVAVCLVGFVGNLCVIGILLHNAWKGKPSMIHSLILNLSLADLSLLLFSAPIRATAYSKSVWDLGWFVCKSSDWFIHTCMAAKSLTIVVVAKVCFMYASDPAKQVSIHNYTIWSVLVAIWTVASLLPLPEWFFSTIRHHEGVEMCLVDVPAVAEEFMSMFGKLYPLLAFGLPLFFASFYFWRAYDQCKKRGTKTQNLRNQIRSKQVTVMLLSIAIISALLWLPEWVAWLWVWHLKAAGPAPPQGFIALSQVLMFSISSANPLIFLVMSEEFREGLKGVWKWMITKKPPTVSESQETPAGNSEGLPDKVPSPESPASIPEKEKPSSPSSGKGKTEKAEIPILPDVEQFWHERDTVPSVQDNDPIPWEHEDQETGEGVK
# TEAD-YAP block: TEAD-YAP interaction inhibition; 1.4% of 640,000 active; AID 1259422; inhibition, % at 9.12 µM; HEK-TIYL cells, TEAD-Gal4/YAP UAS-luciferase luminescence; in the data active = inhibition above about 32%
# A number is an active result; i = inactive.
SMILES,FBW7 act,MITF inh,GPR151 ag,TEAD-YAP block
Cc1ccc(-c2cnc3c(Nc4ccc5[nH]ccc5c4)nccn23)cc1,i,i,i,i
CCC(C)c1ccccc1OCC(O)CNC1CCCC1 (configuration not stated),i,i,i,i
C/C(=N/NC(=O)c1ccccn1)c1cccs1,i,i,i,66
Cn1c2ccncc2c2cc([N+](=O)[O-])ccc21,i,i,i,76
CCc1ccc(C(=O)Nc2ccc(Br)cn2)cc1,i,i,i,38
COc1ccccc1CNC(=O)C1CC(Cc2ccc3c(c2)OCO3)=NO1 (configuration not stated),i,i,i,i
COc1ccc(N2C(=O)NC(=O)/C(=C/c3ccc(I)o3)C2=O)cc1,i,68.6,i,i
CCOC(=O)c1cnn(-c2nc(C)nc3sc(-c4ccccc4)cc23)c1/N=C/N(C)C,i,i,i,34
COc1cc(C=O)ccc1OCC(=O)c1ccccc1,i,i,i,60
CC(=O)N(C1=C(N2CCOCC2)C(=O)c2ccccc2C1=O)c1ccc(Cl)c(Cl)c1,i,117,i,40
CCn1c(C)[n+](CC)c2ccc(S(=O)(=O)C(F)F)cc21,i,i,i,i
CCC(=O)/C=C/n1c(=S)oc2ccccc21,i,i,i,54.7
CCc1ccc(-c2cc(C(=O)OCC(=O)c3ccccc3)c3cccc(C)c3n2)cc1,i,i,i,i
O=C1CCCN1CCCNc1nc(-c2ccc(N3CCOCC3)nc2)nc2c1ncn2-c1ccsc1,i,i,i,48
CC(=O)c1cn(CC(=O)NCCOc2ccc(Cl)cc2)c2ccccc12,i,i,i,40
CN(C)c1ccc(/C=C(\C#N)c2nc3ccccc3s2)o1,i,i,i,53
CC(=O)Nc1ccc(Sc2nc3ccccc3s2)c(Cl)c1,i,i,i,i
CCN(CC)Cc1c(O)ccc2c(C)cc(=O)oc12,i,i,i,i
Cc1cc2c(NC3CCCN(C(=O)C(O)c4ccc(Cl)cc4)C3)cccc2nn1 (configuration not stated),i,55.8,i,i
Cc1cncc2cccc(NC3CCCN(C(=O)C(O)c4ccc(Cl)cc4)C3)c12 (configuration not stated),i,i,i,42.1
COc1ccc(C(=O)[C@@H]2[C@@H](c3ccccc3F)C(C#N)(C#N)[C@H]3C=Cc4ccccc4N23)cc1,i,i,i,67
COc1cccc(NC(=O)c2ccc(Cl)cc2Cl)c1,i,i,i,i
CC1Cc2ccccc2N1S(=O)(=O)c1nnc(NC(=O)c2ccccc2Cl)s1 (configuration not stated),i,i,i,i
COc1ccc(-c2nc(Nc3ccc(N4CCOCC4)cc3)c3[nH]cnc3n2)cc1,i,i,i,64.2
COc1ccc(CNc2ccnc3c(-c4ccc(OC)c(OC)c4)cnn23)cc1,i,i,i,i
SMILES,FBW7 act,MITF inh,GPR151 ag,TEAD-YAP block
COc1ccc(-c2cnn3ccc(NCCO)nc23)cc1OC,i,i,i,57.1
CC(C)(C)NS(=O)(=O)c1ccc(NC(=O)COc2ccc3ccccc3c2)cc1,i,i,i,i
COc1nc(NCCN(C(C)C)C(C)C)nc(-c2ccccc2)n1,i,i,i,i
C/C(=N\NC(=O)C1COc2ccccc2O1)c1ccccc1 (configuration not stated),i,i,i,i
COc1cccc(C=C2C(=O)NC(=O)NC2=O)c1OCc1ccccc1Cl,i,i,i,i
COc1ccccc1NC1=C/C(=N/S(=O)(=O)c2cccs2)c2ccccc2C1=O,i,54,i,i
CCOC(=O)c1c(C)c(C(=O)Nc2ccc(C(=O)OC)cc2)c(C)n1CC,i,i,i,i
CCC/C(O)=C1\C(=O)CC(C)(C)CC1=Nc1ccc(OC)cc1OC,i,i,i,55
CC(NC(=O)CCCn1c(=O)[nH]c2ccsc2c1=O)C12CC3CC(CC(C3)C1)C2 (configuration not stated),i,i,i,i
Cc1cc(C)nc(Oc2ccc(N)cc2)n1,1.9,i,i,52
O=[N+]([O-])c1ccc(/C=N/Nc2nc3ccccc3o2)cc1,i,i,i,i
CN1/C(=C/c2cccc[n+]2C)C=Cc2ccccc21,i,i,i,71.4
COc1ccccc1N1CCN(C(=O)CSc2nc3ccccc3c(=O)n2CCC(=O)NC2CCCCC2)CC1,i,i,i,45.7
c1ccc2c(c1)nc1n(CCN3CCCCC3)cnn21,2.1,i,i,i
Cc1ccc(C2N(c3ccc(Cl)cc3)C(=O)C3CCCN32)o1 (configuration not stated),i,i,i,i
Cc1ccc(/C=C2\SC(=S)N(/N=C/c3ccc(C)o3)C2=O)o1,i,54,i,i
CCc1ccccc1NC(=O)CCC(=O)OCC(=O)c1ccc(C)cc1,i,i,i,i
O=C(Nc1ccc(-c2cn[nH]n2)cc1)C1COc2ccc(F)cc2C1 (configuration not stated),i,i,i,34.5
O=C1Nc2ccccc2/C1=N\N=C\c1ccc(O)c(O)c1O,i,58,i,i
O=c1[nH]c(SCc2ccccc2)nc2c1C1(CCCCC1)Cc1ccccc1-2,i,i,i,i
COc1cccc(/C=C2\C(=O)ON=C2C)c1OCc1ccccc1Cl,i,73.6,i,i
CCC/C=N/NC(=O)c1ccc2c(c1)NC(=O)C(C)(C)O2,i,i,i,i
COc1ccc(Cl)cc1NC(=O)c1cc(S(=O)(=O)N2CCCCC2)ccc1F,i,i,i,i
Cc1csc(SCC(=O)Nc2ccc(S(N)(=O)=O)cc2)n1,i,i,i,i
O=C1NC(=O)/C(=C/c2ccc(-c3ccc(O)c(C(=O)O)c3)o2)S1,i,86,i,i
SMILES,FBW7 act,MITF inh,GPR151 ag,TEAD-YAP block
COCCOC(=O)c1ccc(NC(=O)c2ccc(C(C)(C)C)cc2)cc1,i,i,i,45.7
CN(C)c1ccc(Nc2nc(NCC3CCCO3)c3ccccc3n2)cc1 (configuration not stated),i,59.8,i,i
O=C(NCCCn1ccnc1)c1ccc2cncc(-c3cc4ccccc4o3)c2n1,i,i,i,46
CCOc1ccc(NC(=O)c2c(Cl)ccc(Cl)c2OC)cc1,i,i,i,i
COC(=O)c1sc(=S)n(-c2cccc(SC)c2)c1N,i,i,i,i
COc1ccc(-c2cnnc(N/N=C/c3ccc(O)c(OC)c3)n2)cc1,i,i,i,36
CC(C)N(CCNC(=O)c1ccnc(Nc2cccc(N(C)C)c2)c1)C(C)C,i,i,i,i
Cc1ccc2c(c1)C1OCCC1C(c1cccs1)N2 (configuration not stated),i,i,i,42
CCOC(=O)C1=CN(Cc2ccc(OC)cc2)C=C(C(=O)OCC)C1c1ccccc1OC,i,i,i,i
Nc1cccc(-c2nc(NCCCN3CCCC3=O)c3ncn(-c4ccsc4)c3n2)c1,i,i,i,62
